A short description of assay [1]: A549 cell viability effects, profiling panel, calcein-AM fluorescence, 48 h, basal (AID 1162). Note: test concentration not given here. The settings on record: higher = more signal.
A short description of assay [2]: adipocyte viability effects, profiling panel, cell-based, 3T3-L1 adipocytes, calcein-AM fluorescence, 48 h, basal (AID 1163). Note: test concentration not given here. The settings on record: 3T3-L1 adipocytes viability, higher = more signal.
A short description of assay [3]: HepG2 cell viability effects, profiling panel, calcein-AM fluorescence, 48 h, basal (AID 1164). Note: test concentration not given here. The following applies: higher = more signal.
A short description of assay [4]: MM1S cell viability effects, profiling panel, calcein-AM fluorescence, 48 h, basal (AID 1165).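 Note: viability of MM1S multiple myeloma cells under basal unstimulated conditions; test concentration not given here.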 The settings on record: higher = more signal.
Assay [5] in a line: basal RPMI8226 viability, no added stimulus, profiling panel, cell-based, calcein-AM fluorescence, 48 h, PK04 Diversity Set (AID 1166).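 Note: cells grown under basal conditions without added stimulus; test concentration not given here.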 The following applies: RPMI8226 myeloma viability, higher = more signal.
Assay [6] in a line: basal HepG2 mitochondrial membrane potential changes, profiling panel, cell-based, JC-1 fluorescence, 24 h, 100 nL compound (AID 1167). Note: test concentration not given here. The settings on record: higher = more signal.
A short description of assay [7]: basal 3T3-L1 adipocyte mitochondrial potential changes, profiling panel, cell-based, JC-1 fluorescence, 3T3-L1 adipocytes, 24 h, 100 nL compound (AID 1168). Note: test concentration not given here. The following applies: JC-1 mitochondrial fluorescence, higher = more signal, called active from +8 up or from −8 down.
A short description of assay [8]: basal RPMI8226 mitochondrial membrane potential changes, profiling panel, cell-based, JC-1 fluorescence, 24 h, 100 nL compound (AID 1169). Note: test concentration not given here. The settings on record: RPMI8226 myeloma, JC-1 mitochondrial potential fluorescence, higher = more signal.
The nature of assay [9]: basal MM1S mitochondrial membrane potential changes, profiling panel, cell-based, JC-1 fluorescence, 24 h, 100 nL compound (AID 1170). Note: test concentration not given here. The settings on record: higher = more signal.
Assay [10] is described as follows: A549 lung cancer cell viability effects, profiling panel, resazurin fluorescence, 24 h, PK04 Diversity Set (AID 1171). Note: test concentration not given here. The settings on record: higher = more signal, called active from +8 up or from −8 down. For orientation: Alamar Blue is a resazurin reagent that responds to reducing activity.
The nature of assay [11]: HepG2 liver cancer cell viability effects, profiling panel, resazurin fluorescence, 24 h, PK04 Diversity Set (AID 1172). Note: test concentration not given here. The following applies: higher = more signal.
Assay [12] can be described thus: basal S. cerevisiae growth modulation, no modifier, primary screen, OD600, strain BY4716, 24 h, basal condition (AID 1173). The settings on record: OD600, 24 h, higher = more signal, called active from +8 up or from −8 down.
Assay [13] is described as follows: MM1S myeloma cell viability, profiling panel, resazurin fluorescence, basal, 24 h, PK04 Diversity Set (AID 1174).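 Note: MM1S multiple myeloma cell line; test concentration not given here.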 The settings on record: higher = more signal, called active from +8 up or from −8 down.
For assay [14], the target named is Dihydroorotate dehydrogenase (quinone), mitochondrial (Plasmodium falciparum (isolate 3D7)) (UniProt Q08210). In words: PfDHODH enzyme inhibitors, primary screen, biochemical, C-terminal His tag, absorbance 600 nm (AID 1175).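 Note: recombinant parasite enzyme with a five histidine tag at its C terminus; test concentration not given here.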 The following applies: DCIP absorbance 600 nm, higher = more signal, called active from +8 up or from −8 down.
Dihydroorotate dehydrogenase (quinone), mitochondrial (Plasmodium falciparum (isolate 3D7)), sequence (Q08210 whole entry, looked up): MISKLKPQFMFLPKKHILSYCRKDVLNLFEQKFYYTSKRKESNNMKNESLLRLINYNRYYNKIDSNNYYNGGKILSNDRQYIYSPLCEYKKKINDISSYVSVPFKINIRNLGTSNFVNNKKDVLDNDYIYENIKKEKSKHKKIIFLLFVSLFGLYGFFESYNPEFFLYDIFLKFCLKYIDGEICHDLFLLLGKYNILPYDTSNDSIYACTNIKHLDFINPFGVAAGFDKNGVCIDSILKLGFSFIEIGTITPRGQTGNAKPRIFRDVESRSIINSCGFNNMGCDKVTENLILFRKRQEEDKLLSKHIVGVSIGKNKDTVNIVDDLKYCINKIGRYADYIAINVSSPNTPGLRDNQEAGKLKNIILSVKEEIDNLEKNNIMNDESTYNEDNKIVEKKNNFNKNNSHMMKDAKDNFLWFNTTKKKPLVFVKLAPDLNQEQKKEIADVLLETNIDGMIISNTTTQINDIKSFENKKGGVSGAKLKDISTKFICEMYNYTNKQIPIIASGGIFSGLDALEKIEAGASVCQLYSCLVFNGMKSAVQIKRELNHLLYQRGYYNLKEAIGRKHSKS
Assay [15] is described as follows: P. aeruginosa biofilm formation inhibitors, primary screen, strain PAO1, LB-PBS medium, absorbance 600 nm (AID 1176). Note: test concentration not given here. The following applies: P. aeruginosa PAO1 growth/biofilm, A600, 12 h; higher = more signal.
The nature of assay [16]: S. cerevisiae RM11-1a growth modifiers, primary screen, strain RM11-1a, OD600, basal, 24 h (AID 1177).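 Note: cultures grown under basal conditions with no added stressor; test concentration not given here.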 The following applies: OD600, 24 h, higher = more signal, called active from +8 up or from −8 down.
Assay [17] can be described thus: E. coli acrAB mutant growth effects, primary screen, E. coli filamentation inducers, strain DRC39, OD650, 24 h (AID 1178).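 Note: growth measured as culture turbidity by optical density at 650 nm; test concentration not given here.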 The following applies: higher = more signal, called active from +8 up or from −8 down.
The nature of assay [18]: E. coli acrAB mutant growth effects, primary screen, E. coli filamentation inducers, strain DRC39, OD650, 48 h (AID 1179).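 Note: screen aims at cell division blockers that make cells filament.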 The following applies: E. coli DRC39 delta-acrAB growth, higher = more signal, called active from +8 up or from −8 down.
The nature of assay [19]: RPMI8226 myeloma cell viability, profiling panel, resazurin fluorescence, basal, 24 h, PK04 Diversity Set (AID 1180).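 Note: RPMI8826 multiple myeloma cell line at 5000 cells per well; test concentration not given here.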 The settings on record: higher = more signal.
The target in assay [20] is E3 ubiquitin-protein ligase XIAP (Homo sapiens) (UniProt P98170). Put plainly: XIAP binders, primary screen, biophysical, small-molecule microarray, fluorescence 635 nm (AID 1181).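 Note: score merges 667 nm emission and signal to noise over triplicate slides.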 The following applies: small-molecule microarray binding, higher = more signal.
E3 ubiquitin-protein ligase XIAP (Homo sapiens), sequence (P98170 whole entry, looked up): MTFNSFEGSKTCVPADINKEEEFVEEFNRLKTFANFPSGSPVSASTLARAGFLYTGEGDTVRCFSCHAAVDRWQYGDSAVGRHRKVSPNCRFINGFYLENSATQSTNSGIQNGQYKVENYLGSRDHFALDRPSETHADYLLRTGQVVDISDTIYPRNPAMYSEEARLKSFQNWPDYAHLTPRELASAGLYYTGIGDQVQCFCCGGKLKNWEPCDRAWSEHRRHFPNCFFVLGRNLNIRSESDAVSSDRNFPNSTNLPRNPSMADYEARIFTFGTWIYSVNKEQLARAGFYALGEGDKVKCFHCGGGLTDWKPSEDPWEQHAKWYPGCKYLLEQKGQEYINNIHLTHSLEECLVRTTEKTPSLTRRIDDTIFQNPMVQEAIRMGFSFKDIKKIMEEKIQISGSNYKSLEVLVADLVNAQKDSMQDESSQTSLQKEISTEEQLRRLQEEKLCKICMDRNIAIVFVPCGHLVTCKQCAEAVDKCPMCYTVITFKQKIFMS

The values below come from PubChem BioAssay.

Calls of active or inactive are those of the source. Unless noted, the rule behind the calls is not given here.

Consider `C=C[C@H](CO[Si](CC)(CC)CC)N(Cc1ccc(OC(C)=O)c(OC)c1)S(=O)(=O)c1ccc(Br)cc1`, for which the z-score was -0.217 in [1]; 0.327 in [2]; -4.67 in [3]; -3.23 in assay [4]; -4.32 in assay [5]; -1.25 in assay [6]. For the same compound, the z-score in assay [7] was 1.07 (inactive); in assay [8], -1.1; in assay [9], -1.84; in assay [10] it was -0.18 (inactive); in [11], -0.423; in assay [12] it was -0.128 (inactive). Besides, the z-score is -0.649 (inactive) in assay [13]; -0.649 (inactive) in [15]; 0.292 (inactive) in assay [16]; 0.93 (inactive) in [17]; 1.67 (inactive) in assay [18]; -3.37 in assay [19]. The composite z-score in [14] is -1.38 (inactive); in assay [20] it was 0.0487.

For `CC1CC/C=C\[C@H]2OC34C=CCN(Cc5ccccc5)C(=O)[C@H]3N(CCCO)C(=O)[C@@H]4C2C(=O)O1` (stereo not given in full), the z-score in assay [1] is -0.0905; in assay [2], 0.324; in assay [3] it was -0.0453; in assay [4], -0.142; in assay [5] it was 0.197; in assay [6], 0.0693. The z-score in assay [7] was 0.237 (inactive); in assay [8] it was -0.0499; in assay [9], 1.68; in assay [10], -0.433 (inactive); in assay [11], -0.385; in assay [12] it was -0.739 (inactive). In addition, the z-score is 0.0639 (inactive) in [13]; -0.0963 (inactive) in assay [15]; -0.52 (inactive) in assay [16]; 1.02 (inactive) in assay [17]; 0.568 (inactive) in assay [18]; 0.44 in [19]. In addition, the composite z-score in assay [14] is -0.311 (inactive); in assay [20] it was -0.176.

Consider `C=CCOC(=O)[C@H]1[C@@H]2C(=O)O[C@@H](c3ccccc3)[C@@H](c3ccccc3)N2[C@@H](c2ccc(OCCOC(=O)[C@H]3C[C@H]4C(=O)N[C@@H](CCCC[N+](C)(C)C)C(=O)N4[C@H]3c3ccc(O)cc3)cc2)[C@]12C(=O)Nc1ccc(I)cc12`, for which the z-score is 0.191 in assay [1]; -0.113 in [2]; 0.837 in assay [3]; -0.233 in [4]; -0.661 in [5]; 0.239 in assay [6]. Further, the z-score is -0.672 (inactive) in assay [7]; 0.0674 in [8]; 0.17 in assay [9]; -0.0807 (inactive) in [10]; -0.427 in assay [11]; -0.154 (inactive) in assay [12]. Further, the z-score was -0.13 (inactive) in [13]; -0.379 (inactive) in [15]; 0.0102 (inactive) in assay [16]; -0.873 (inactive) in [17]; -0.473 (inactive) in assay [18]; -0.078 in assay [19]. Further, the composite z-score in assay [14] is -0.24 (inactive); in [20], 2.28.

`C=C(C)[C@@H]1CC=C(C(O)C2C=CC3C(=O)N(c4ccccc4)C(=O)C3N2Nc2ccccc2)CC1` (stereo not given in full): the z-score in [1] is 1.62; in assay [2], -0.63; in [3], 1.16; in assay [4] it was -0.646; in assay [5] it was -1.05; in assay [6], -1.95. Moreover, the z-score in assay [7] was -0.27 (inactive); in assay [8], -0.45; in assay [9] it was -0.31; in assay [10] it was 0.296 (inactive); in [11], -0.126; in assay [12], -1.81 (inactive). Besides, the z-score in [13] is 0.272 (inactive); in assay [15], 1.6 (inactive); in assay [16], 0.367 (inactive); in [17], 0.195 (inactive); in [18], -0.0871 (inactive); in assay [19], 0.37. For the same compound, the composite z-score in assay [14] is -0.376 (inactive); in assay [20], 0.0997.

With `COCCOC(=O)N1C(=O)[C@@]2(c3cc(C#Cc4ccc(OC)cc4)ccc31)[C@H](c1ccc(O)cc1)N1[C@H](c3ccccc3)[C@H](c3ccccc3)OC(=O)[C@H]1[C@@H]2C(=O)N1CCc2cc(OC)c(OC)cc2C1`, the z-score in [1] is -0.548; in assay [2], 1.22; in [3] it was -0.486; in assay [4], -0.0636; in assay [5], -0.063; in assay [6], 0.793. Further, the z-score in assay [7] was 2.76 (inactive); in assay [8], 0.188; in [9], 0.108; in assay [10] it was 0.776 (inactive); in assay [11], 0.28; in [12] it was -0.465 (inactive). The z-score in assay [13] is -0.0918 (inactive); in assay [15] it was 0.457 (inactive); in assay [16], -0.694 (inactive); in assay [17], -0.232 (inactive); in assay [18], -0.779 (inactive); in [19], 0.572. The values for the composite z-score in assay [14] and in assay [20] were -0.463 (inactive) and -0.197, respectively.
